Assay results as given in ChEMBL document CHEMBL3433997, “St. Jude Leishmania screening dataset” (2016).

Assays:
Format in all cases: functional
[1] = biological target: Solute carrier family 2, facilitated glucose transporter member 1 (Homo sapiens) (UniProt P11166); experiment: ST_JUDE_LEISH: Cytotoxicity at 2uM final concentration against transgenic Leishmania Mexicana promastigotes LmGLUT1 that are glucose transport deficient and complemented with the human glucose transporter GLUT1. Activity is measured by DNA content using SYBR green in vitro
Chain of Solute carrier family 2, facilitated glucose transporter member 1 (Homo sapiens) (P11166 whole entry): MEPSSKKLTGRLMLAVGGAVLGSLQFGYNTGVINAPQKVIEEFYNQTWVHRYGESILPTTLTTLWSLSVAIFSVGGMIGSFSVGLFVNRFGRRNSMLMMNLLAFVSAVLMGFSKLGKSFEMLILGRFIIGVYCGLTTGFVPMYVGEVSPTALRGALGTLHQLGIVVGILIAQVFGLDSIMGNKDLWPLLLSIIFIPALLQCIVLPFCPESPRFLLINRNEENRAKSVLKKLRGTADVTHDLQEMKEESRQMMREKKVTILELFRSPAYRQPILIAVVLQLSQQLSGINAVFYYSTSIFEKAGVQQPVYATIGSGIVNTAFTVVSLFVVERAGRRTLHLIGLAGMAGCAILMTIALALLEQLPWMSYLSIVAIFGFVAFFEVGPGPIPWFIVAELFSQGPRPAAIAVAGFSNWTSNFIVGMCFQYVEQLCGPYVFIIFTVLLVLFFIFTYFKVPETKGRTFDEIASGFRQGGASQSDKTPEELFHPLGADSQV

[2] = biological target: Hexose transporter 1 (Plasmodium falciparum) (UniProt O97467); experiment: ST_JUDE_LEISH: Cytotoxicity at 2uM final concentration against transgenic Leishmania Mexicana promastigotes LmPfHT that are glucose transport deficient and complemented with the Plasmodium falciparum hexose transporter. Activity is measured by DNA content using SYBR green in vitro
[3] = biological target: Glucose transporter (Leishmania mexicana) (UniProt O61059); experiment: ST_JUDE_LEISH: Cytotoxicity at 2uM final concentration against transgenic Leishmania Mexicana promastigotes LmGT2 that are glucose transport deficient and complemented with the L. Mexicana glucose transporter 2. Activity is measured by DNA content using SYBR green in vitro

COc1cccc(-c2nn(C)c3sc(C(=O)Nc4cccnc4)cc23)c1
inhibition [1]: 0.24%
inhibition [2]: -1.97%
inhibition [3]: -0.35%

COc1cccc(Nc2nnc(SCC(=O)NNC(=O)c3ccccn3)s2)c1
inhibition [1]: 0.56%
inhibition [2]: 2.27%
inhibition [3]: -1.42%

CCc1cn(C)c2c(N3CCCC3=O)cc(C(=O)N[C@@H](Cc3ccccc3)[C@H](O)CNC(C)(C)CCCC(C)C)cc12
inhibition [1]: 3.03%
inhibition [2]: 4.09%
inhibition [3]: 3.95%

Fc1ccc(OC2CN(c3nccc(NCc4ccccc4Cl)n3)C2)cc1
inhibition [1]: 3.81%
inhibition [2]: 2.84%
inhibition [3]: -0.6%

COc1ccc(-c2csc3ncnc(Cl)c23)cc1OC
inhibition [1]: 3.91%
inhibition [2]: 3.53%
inhibition [3]: -0.23%

CCCN(Cc1nnc(-c2ccco2)o1)C(=O)C1CCN(c2ncc(C(F)(F)F)cc2Cl)CC1
inhibition [1]: 11.4%
inhibition [2]: 10.2%
inhibition [3]: 10.8%

COc1cccc(CNC(=O)[C@H]2CNCCN2C(=O)CCCc2ccccc2)c1
inhibition [1]: 3.03%
inhibition [2]: -0.14%
inhibition [3]: 5.01%

O=C(Nc1ccc(C(F)(F)F)cc1)c1ccc(S(=O)(=O)NC2CCN(CC3CCCCC3)C2)cc1 (stereo unspecified)
inhibition [1]: -3%
inhibition [2]: 1.05%
inhibition [3]: -3.85%

Cc1cc(F)ccc1-c1nc(Nc2ccncc2)c2ccn(C)c2n1
inhibition [1]: 1.12%
inhibition [2]: 2.6%
inhibition [3]: 0.38%

C[C@@H](Oc1cc(-n2cnc3ccc(NC(=O)CCN4CCCCC4)cc32)sc1C(N)=O)c1ccccc1Cl
inhibition [1]: 8.99%
inhibition [2]: 5.72%
inhibition [3]: -0.04%

CS(=O)(=O)Cc1cccc(Nc2ncc(Cl)c(Nc3cccnc3C(N)=O)n2)c1
inhibition [1]: 11.5%
inhibition [2]: 12.6%
inhibition [3]: 15.6%

Cc1cc(C(=O)CN2C(=O)NC3(CCOc4ccccc43)C2=O)c(C)n1Cc1ccco1 (stereo unspecified)
inhibition [1]: 5.85%
inhibition [2]: 4.77%
inhibition [3]: 3.86%
